High-throughput results deposited in PubChem BioAssay by several laboratories.
Shown are actives, neighbours in structure and some others; about 4% of the full set was active somewhere.
Mdm2 MdmX PPI = inhibitors of human Mdm2/MdmX interaction | AID 485346 | O15151+Q00987 | inhibition, % at 8 µM | actives 3% (n = 330,000) | SaOS-2 split-luciferase Mdm2/MdmX complementation, luminescence;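 active means inhibition of at least 50% at 8 µM in the primary screen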
Target sequence (O15151 whole entry, looked up): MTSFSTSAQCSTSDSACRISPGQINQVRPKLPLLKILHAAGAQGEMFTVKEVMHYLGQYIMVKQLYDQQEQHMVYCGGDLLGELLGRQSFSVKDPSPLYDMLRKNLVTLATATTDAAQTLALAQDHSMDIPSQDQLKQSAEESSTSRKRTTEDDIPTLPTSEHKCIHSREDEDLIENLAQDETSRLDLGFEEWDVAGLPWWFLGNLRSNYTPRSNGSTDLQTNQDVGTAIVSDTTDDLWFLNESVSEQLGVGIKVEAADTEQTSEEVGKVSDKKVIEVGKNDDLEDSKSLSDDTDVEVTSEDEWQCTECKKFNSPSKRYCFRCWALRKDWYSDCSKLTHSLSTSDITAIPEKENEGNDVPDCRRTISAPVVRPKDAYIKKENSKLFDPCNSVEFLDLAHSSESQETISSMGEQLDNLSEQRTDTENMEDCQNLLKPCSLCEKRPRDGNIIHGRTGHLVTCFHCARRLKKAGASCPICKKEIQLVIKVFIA
Target sequence (Q00987 whole entry, looked up): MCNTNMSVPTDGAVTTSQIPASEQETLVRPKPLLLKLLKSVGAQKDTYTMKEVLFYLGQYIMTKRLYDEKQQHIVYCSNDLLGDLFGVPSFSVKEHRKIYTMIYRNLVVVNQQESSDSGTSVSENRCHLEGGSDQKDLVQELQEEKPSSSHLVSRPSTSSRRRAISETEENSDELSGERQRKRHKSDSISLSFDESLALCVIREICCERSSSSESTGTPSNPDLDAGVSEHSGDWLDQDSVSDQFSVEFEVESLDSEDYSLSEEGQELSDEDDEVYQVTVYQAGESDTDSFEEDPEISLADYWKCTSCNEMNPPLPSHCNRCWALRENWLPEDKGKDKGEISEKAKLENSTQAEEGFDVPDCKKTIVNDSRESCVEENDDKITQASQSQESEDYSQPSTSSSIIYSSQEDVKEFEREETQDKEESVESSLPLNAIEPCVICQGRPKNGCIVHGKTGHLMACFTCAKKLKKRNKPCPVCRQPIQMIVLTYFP
Jurkat NFkB inh = inhibitors of the PMA/ionomycin-induced NF-kB reporter in Jurkat cells | inhibition, % at 4 µM | AID 435003 | PMA/ionomycin-induced NF-kB luciferase reporter, luminescence | actives 0.53% (n = 330,000); in the data active means inhibition above about 50%
697 NFkB inh = inhibitors of the PMA/ionomycin-induced NF-kB reporter in 697 B cells | AID 435022 | 697 B-cell NF-kB luciferase reporter, 16 h | actives 0.33% (n = 330,000) | inhibition, % at 4 µM; in the data active means inhibition above about 35%
Gli-Sufu antag = blocks Gli-Sufu signaling in a luciferase reporter. actives 0.74% (n = 340,000). Sufu-KO-LIGHT fibroblasts, Gli luciferase reporter luminescence. AID 588413. inhibition, % at 5 µM;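 active means inhibition above about 55%, limit read from the data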
Beta cell apopt = blocks beta cell apoptosis. INS-1E cytokine-induced death, ATP luminescence, 48 h; percent of positive-control rescue, neutral wells zero. protection from apoptosis, % (no concentration beside the values). actives 0.8% (n = 300,000). AID 435005;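 active means Every replicate reaches about 75%, or at least half do and their mean reaches it too, limit read from the data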;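 further: higher means more ATP so stronger rescue from cytokine killing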
Mdm2 MdmX conf = confirmation of human Mdm2/MdmX interaction inhibitors | actives 55% (n = 10,000) | Mdm2-MdmX binding, luminescent assay | AID 489028 | inhibition, % at 8 µM | shares compounds with Mdm2 MdmX PPI; in the data active means inhibition above about 40%
FLuc counter = inhibits full-length luciferase, flagging false Mdm2/MdmX hits. shares compounds with Mdm2 MdmX PPI. SaOS-2 full-length luciferase counterscreen, luminescence. inhibition, % at 8 µM. actives 77% (n = 6,200). AID 504607;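 active means mean inhibition at 8 µM reaching about 37%, which flags the compound as non-specific, limit read from the data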;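 further: p53-null SaOS-2 cells with luciferase driven by a doxycycline-inducible promoter; compound on cells about two nights before reading with doxycycline added after day one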
Each line names hits and unclear results; the compound was inactive in the other large screens (follow-up assays come after a bar, where shown).

CNC(=S)NNC(=O)c1sc(-c2cc(C)on2)nc1C	none
COc1cc(-n2c(=O)c3ccccc3n(CC(=O)c3ccccc3)c2=O)cc(OC)c1OC	Mdm2 MdmX PPI 83.1 | Mdm2 MdmX conf inactive
Oc1ccc(Br)cc1CNc1cccc2cccnc12	Mdm2 MdmX PPI 60, Beta cell apopt 100 | Mdm2 MdmX conf 64 | FLuc counter inactive
COc1ccc(NC(=S)N2CCN(S(=O)(=O)c3ccc(F)cc3)CC2)cc1	none
NNC(=O)c1cc2c(ccc3ccccc32)o1	none
COc1ccccc1OCC(=O)N/N=C/c1c(O)ccc2ccccc12	Mdm2 MdmX PPI 82 (no result: Gli-Sufu antag) | Mdm2 MdmX conf 78 | FLuc counter inactive
COC(=O)c1c(-c2ccc3ccccc3c2)csc1NC(=O)Cc1ccc(OC)c(OC)c1	Mdm2 MdmX PPI 55 | Mdm2 MdmX conf 54 | FLuc counter 57
CC1CCC2(CC1)NC(=O)N(CC(=O)N1CC(C)CC(C)C1)C2=O (centres undefined)	none
Cc1oc(-c2cccc(Cl)c2)nc1CN1CCC(C(=O)NC2CC2)CC1	none
Nc1cccc2c1C(=O)N(C(=O)/C=C/c1cccc(F)c1)C2=O	Mdm2 MdmX PPI 56 | Mdm2 MdmX conf 50 | FLuc counter 65
Cc1cccc(/C=C/c2onc(C)c2S(=O)(=O)N2CCC(C(=O)N3CCC(C)CC3)CC2)c1	Mdm2 MdmX PPI 52 | Mdm2 MdmX conf inactive
O=C(Nc1cccc(Cl)c1)c1nc[nH]c1C(=O)NCCN(CCNC(=O)c1[nH]cnc1C(=O)Nc1cccc(Cl)c1)CCNC(=O)c1[nH]cnc1C(=O)Nc1cccc(Cl)c1	Mdm2 MdmX PPI 75 | Mdm2 MdmX conf inactive
COc1cccc(CSc2nc3ccccc3cc2C=O)c1	Mdm2 MdmX PPI 68.1 | Mdm2 MdmX conf 64.3 | FLuc counter 60.8
CCCCCCSc1ccc([C@@H]2[C@@H]3C(=O)N(CC)C(=O)[C@@H]3[C@]3(C(=O)OC)CCCCN23)cc1	Mdm2 MdmX PPI 52 | Mdm2 MdmX conf inactive
Cc1ccc(Cc2nnc3n(-c4ccccc4)nc(C(=O)c4ccccc4)n3c2=O)cc1	Mdm2 MdmX PPI 53.0 (no result: Beta cell apopt) | Mdm2 MdmX conf 57.9 | FLuc counter 53.4
CN(C)c1nc(NCc2ccccc2)nc(N/N=C/c2ccc3c(c2)OCO3)n1	none
CCOc1cc(CNc2ccc(Br)cc2)cc(Br)c1OCC(=O)NC(C)(C)C	Mdm2 MdmX PPI 56 | Mdm2 MdmX conf inactive
FC(F)(F)c1cc(C(F)(F)F)c2ccc(N3CCN(c4ncccn4)CC3)nc2n1	Mdm2 MdmX PPI 57.6 | Mdm2 MdmX conf inactive
Cc1ccc(NC(=O)Nc2cccn(Cc3c(F)cccc3Cl)c2=O)cc1	none
c1ccc(OCCN2CCN(C(c3ccccc3)c3ccccc3)CC2)cc1	none (no result: Beta cell apopt)
Cc1cc(N2CCN(Cc3ccccc3)CC2)n2nc(C)c(-c3ccccc3)c2n1	none
CCCNC(=O)c1ccc(S(=O)(=O)c2ccc(OC)cc2)c([N+](=O)[O-])c1	Mdm2 MdmX PPI 87 | Mdm2 MdmX conf 53 | FLuc counter inactive
CCN(CC)CCCN(C(=O)c1ccccc1C)c1nc(-c2ccc(OC)cc2)cs1	none
COc1ccc(C(=O)Nc2ccc(C3CC3(Cl)Cl)cc2)cc1 (centres undefined)	none
Cc1cc(C)n(-c2cccc(Cl)c2C#N)n1	none (no result: Beta cell apopt)
CC(C)c1ccc(-c2csc3ncnc(N4CCN(C)CC4)c23)cc1	Mdm2 MdmX PPI 58 | Mdm2 MdmX conf 57 | FLuc counter 39
CC(=O)Nc1ccc(NC(=O)c2ccc(C3SCC(=O)N3CCc3ccccc3)cc2)cc1 (centres undefined)	none
COC(=O)C1=C(C)N(Cc2ccccc2)C(=NCCc2cccnc2)N[C@H]1c1ccc(Br)cc1	Mdm2 MdmX PPI 85 | Mdm2 MdmX conf 47 | FLuc counter 54
O=C(COc1ccc2c(c1)OCO2)Nc1nccs1	none
Cn1c(SCC(=O)Nc2nc(C(C)(C)C)cs2)nnc1C1CC1	none
CCOC(=O)N1CCN(S(=O)(=O)c2ccc(C(=O)NNc3nc4c(C)cccc4s3)cc2)CC1	Mdm2 MdmX PPI 52.8 | Mdm2 MdmX conf 41.0 | FLuc counter 47.2
N#CC1(CCCN2CCCCC2)c2ccccc2CCc2ccccc21	none
O=C(C#Cc1ccccc1)c1ccc([N+](=O)[O-])cc1	Mdm2 MdmX PPI 97 (no result: Beta cell apopt) | Mdm2 MdmX conf 82 | FLuc counter 58
O=C(Nc1ccccc1Oc1ccccc1)c1cc([N+](=O)[O-])ccc1Cl	Mdm2 MdmX PPI 79 | Mdm2 MdmX conf 48 | FLuc counter 68
c1ccc(C(c2ccccc2)N2CCN(c3nc4ccccc4n4cnnc34)CC2)cc1	Mdm2 MdmX PPI 67.9, Beta cell apopt 108.1 | Mdm2 MdmX conf inactive
COc1ccc2c(ccn2S(=O)(=O)c2ccccc2)c1	none (no result: Beta cell apopt)
CCN1/C(=C\C=C(C(C)=O)C(C)=O)Sc2ccccc21	none
CCNc1nc(NCC)nc(N/N=C/c2ccc(N(C)C)cc2)n1	none
COC(=O)C1=C(C)NC(C)=C(C(=O)OCC(C)C)C1c1ccccc1[N+](=O)[O-] (centres undefined)	Mdm2 MdmX PPI 72 | Mdm2 MdmX conf 65 | FLuc counter inactive
O=C(/C=C/c1ccco1)Nc1cc(Cl)ccc1C(=O)O	none
COc1ccc(CN(C(=O)c2ccc(-c3ccccc3)[nH]2)C(C(=O)NC(C)(C)C)c2ccncc2)cc1 (centres undefined)	Mdm2 MdmX PPI 52 | Mdm2 MdmX conf inactive | FLuc counter 83
CC(=O)Nc1ccc(S(=O)(=O)NNC(=O)c2cccc(Br)c2)cc1	none
CCN1C[C@@H]2[C@@H]3C(=O)N(C)C(=O)[C@@H]3[C@](C)(C(=O)OC)N2C1=NC	none (no result: Jurkat NFkB inh, Beta cell apopt)
COC(=O)c1cc(O)cc(OC)c1Oc1cc(C)cc(O)c1C(=O)O	Mdm2 MdmX PPI 83.5, Beta cell apopt 89.5 | Mdm2 MdmX conf 46.0 | FLuc counter inactive
c1ccc2c(c1)OCC(c1nnc3sc(-c4ccc5c(c4)OCO5)nn13)O2 (centres undefined)	none
Cc1ccccc1-n1c(SCC(=O)Nc2ccccc2Cl)nc2n[nH]c(C)c2c1=N	Mdm2 MdmX PPI 66 | Mdm2 MdmX conf inactive
COc1ccccc1CC(NC(C)=O)C(=O)NC1CCN(C(=O)c2cccc(Cl)c2)CC1 (centres undefined)	none
COC(=O)c1ccc(Nc2cc(C)nc3ccccc23)cc1	Mdm2 MdmX PPI 100 | Mdm2 MdmX conf 65 | FLuc counter 52
COc1cc(/C=C/C(=O)N2C(=O)c3cccc(N)c3C2=O)cc(OC)c1OC	Mdm2 MdmX PPI 71 | Mdm2 MdmX conf 58 | FLuc counter 79
Cc1cc(CNC(=S)Nc2cccc(Cl)c2Cl)nn1C	none
CCOC(=O)N1CCN(S(=O)(=O)c2ccc(C(=O)Nc3nnc(CC)o3)cc2)CC1	none
